# Test results from PubChem BioAssay AID493056 (National Center for Advancing Translational Sciences (NCATS), 2011).
# Among all 360,000 compounds or so, about 2,400 (0.67%) were called active. Rule as the data show it: active = enhancement above about 30%; inactive = the rest. The entries come from a sample that favours actives as a whole. Peptide text beside a SMILES is read from it. * marks the point of attachment. OPac = O=C(CO*)c1ccccc1; Bz = O=C(c1ccccc1)*
# Molecular target: Thyrotropin-releasing hormone receptor (Homo sapiens) (UniProt P34981)
# Assay: qHTS for Small Molecule Agonists and Allosteric Enhancers of Human TRH Receptor: Primary Screen for Enhancers; also: 0% is about no effect
# Conditions: TRHR cells, fluo-8 calcium fluorescence, EC20 TRH enhancement; at 2 µM; hits give high values
# Text: NIH Chemical Genomics Center [NCGC] NIH Molecular Libraries Probe Centers Network [MLPCN] MLPCN Grant: MH089816-01 Assay Submitter (PI): Marvin Gershengorn This project aims to identify small drug-like molecules that activate (agonists) the thyrotropin releasing hormone (TRH) receptor (TRHR) or enhance its TRH-stimulated activity (allosteric enhancers). TRHR, a drug-accessible cell surface receptor expressed in specific brain regions, and its ligand TRH have been implicated in several central nervous system disorders, including depression and anxiety. Small molecule TRHR agonists or allosteric enhancers that are metabolically stable and able to cross the blood-brain barrier might serve as probes to elucidate the roles of brain TRH receptors in animal models, and might be valuable as lead compounds for the development of drugs to treat patients with central nervous system disorders. Upon TRHR-Gq activation in TRHR cells, intracellular calcium is released from stores in the endoplasmic reticulum. […] This primary screen measures compound-induced enhancement of an EC20 stimulation of the receptor by its native ligand.
# For the HTS assay freshly prepared cells are plated at a density of 2000/well in 3 ul of complete DMEM medium containing 10% serum in 1536-well plates and cultured over night at 37 C in a humidified incubator with 5% CO2. The next day, 2 ul of a no wash calcium dye (ABD Bioquest) was added to the cells and plates were incubated at room temperature for 1 hour. For the assay, assay plates were loaded into the FDSS kinetic plate reader. A 10 cycle (1 second/cycle) baseline measurement is taken and then the FDSS online 1536 pintool delivers 23 nl of compound library (as well as TRH controls) to the plate. The plate is measured for kinetically at 1 cycle/sec for 180 seconds and is considered to be the agonist portion of the assay (eg, compounds which activate a positive calcium response during this portion are flagged as potential agonists). Following the 180 second read, 1 ul of either an EC20 (positive modulation assay) is delivered by an onboard pipette head. Measurements are taken kinetically for an additional 180 seconds. TRHR FDSS Screening Protocol 1. Reagent, 3 uL 2000 cells/well 1536 TC treated Black plate in media containing 10% FCS 2. Time, 18 hours, 33.5C 5% CO2 (cells grown at 37C) 3. Reagent, 2 uL ABD fluo-8 Ca dye 4. Time, 30 min-1.5hrs hours, Room temp (6 plates/batch) 5. Detector, EX 480/EM 530C, FDSS 10 cycles baseline (1sec/cycle) 6. Compound, 23 nL of stock solution from library 7. Detector, EX 480/EM 530C, FDSS 230 cycles (1sec/cycle) Agonist mode 8. Compound, 1 ul EC20 of TRH made up in HEPES HBSS, 10 nM final 9. Detector, EX 480/EM 530C, FDSS 100 cycles (1sec/cycle) Potentiator mode
# Sequence of Thyrotropin-releasing hormone receptor (Homo sapiens) (P34981 whole entry, looked up): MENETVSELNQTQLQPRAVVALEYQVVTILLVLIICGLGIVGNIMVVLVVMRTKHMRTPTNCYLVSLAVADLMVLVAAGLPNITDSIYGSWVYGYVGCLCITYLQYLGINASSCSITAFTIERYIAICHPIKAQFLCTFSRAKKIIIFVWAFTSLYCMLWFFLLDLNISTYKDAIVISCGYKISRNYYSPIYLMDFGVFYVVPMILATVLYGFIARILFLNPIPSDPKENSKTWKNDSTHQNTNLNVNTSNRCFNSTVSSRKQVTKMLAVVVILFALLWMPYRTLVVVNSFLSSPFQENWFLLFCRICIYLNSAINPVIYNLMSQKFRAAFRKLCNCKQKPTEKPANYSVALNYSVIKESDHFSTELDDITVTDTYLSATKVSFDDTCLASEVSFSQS
row,Structure (SMILES),enhancement
1,Cc1cc(C)cc(NC(=O)Cn2nc(N3CCN(c4ccccc4)CC3)ccc2=O)c1,-3.13% (inactive)
2,NS(=O)(=O)c1cccc(NC(=O)CSc2nc3ccccc3n2-c2ccccc2)c1,41.7% (active)
3,COc1cccc(CNC(=O)Cn2ncn3c(cc4ccccc43)c2=O)c1,4.48% (inactive)
4,C/C(=N/OC(=O)c1ccc(Br)cc1)c1ccc(C)cc1,61.7% (active)
5,Cc1cccnc1CCNC(=O)C1CCC(=O)N(Cc2cccc(F)c2)C1 (stereo not given),-0.481% (inactive)
6,Cc1cc(OC(C)C(=O)Nc2sc3c(c2C(N)=O)CCCC3)ccc1Cl (stereo not given),34.9% (active)
7,CN(C)c1ccc(NC(=O)CSc2nc(-c3ccco3)cc(C(F)(F)F)n2)cc1,10.8% (inactive)
8,CCC(=O)N1CCc2cc(S(=O)(=O)NC(C(=O)NCCc3ccc(C)cc3)C(C)C)ccc21 (stereo not given),18.2% (inactive)
9,CCOC(=O)C1CCN(c2csc3ccc(C)cc3c2=O)CC1,-6.67% (inactive)
10,CCc1nc2c(cnn2-c2ccc(C)cc2)c(=O)n1-c1ccc(C)cc1,-4.12% (inactive)
11,Cc1ccc(NC(=O)CSc2nc3c([nH]c4ccccc43)c(=O)n2-c2ccccc2)cc1Cl,-2.92% (inactive)
12,CCOc1cc(CN2CCCC(CO)(Cc3ccc(F)cc3F)C2)ccc1OC (stereo not given),45.4% (active)
13,O=c1c(=O)n(Cc2c(F)cccc2Cl)ccn1Cc1ccccc1,6.97% (inactive)
14,Cc1cccc(-c2nc(SCc3ccc(Br)cc3)n3[nH]c(=O)cc3n2)c1,4.69% (inactive)
15,O=C(NCC(=O)N(CC1CCCO1)C(C(=O)NC1CCCCC1)c1ccccc1)c1ccco1 (stereo not given),35.9% (active)
16,CCc1ccc(S(=O)(=O)Nc2ccc(C)c(NS(C)(=O)=O)c2)cc1,2.33% (inactive)
17,COc1ccccc1Nc1c2c(nc3ccc(NC(=O)/C=C/c4cc(OC)c(OC)c(OC)c4)cc13)CCCC2,0.792% (inactive)
18,COc1cc(OC)cc(C(=O)Nc2ccc3nc(Nc4cccc(C(F)(F)F)c4)cc(C)c3c2)c1,-5.96% (inactive)
19,CCCN(CCC)CCCNC(=O)Cn1ncc2c3ccccc3n(Cc3ccccc3)c2c1=O,3.33% (inactive)
20,CCOC(=O)c1c(-c2ccc(OC)cc2)oc2ccc(OCc3ccc(C(=O)OC)cc3)cc12,-1.96% (inactive)
21,C/C(=N\NC(=O)c1cccc([N+](=O)[O-])c1)c1cccnc1,3.55% (inactive)
22,COc1ccc(-c2ccc(=O)n(CC(=O)Nc3ccc(Br)cc3F)n2)cc1,5.81% (inactive)
23,COc1ccc(/C(O)=C2/C(=O)C(=O)N(CCCN(C)C)C2c2ccccc2)cc1OC (stereo not given),7.56% (inactive)
24,C1=C(N2CCOCC2)/C(=C/c2nc3ccccc3[nH]2)CC1,3.98% (inactive)
25,COc1ccc(Cl)cc1NC(=O)CCn1c(=O)c2cccn2c2ccccc21,1.46% (inactive)
26,CCOC(=O)CSc1nc(N2CCOCC2)c2c(c1C#N)CC(C(C)C)OC2 (stereo not given),-9.38% (inactive)
27,N#CN1CCC(NS(=O)(=O)c2cccc(F)c2)C1 (stereo not given),-3.49% (inactive)
28,CCc1[nH]nc(C(=O)N2CCCC(CO)(Cc3ccc(F)cc3F)C2)c1C (stereo not given),-3.46% (inactive)

row,Structure (SMILES),enhancement
1,CCC(C)NC(=O)c1ccc(N2CCC3(CC2)OCCO3)c([N+](=O)[O-])c1 (stereo not given),-9.06% (inactive)
2,CC1CCN(CC(=O)c2c[nH]c3ccccc23)CC1,38% (active)
3,O=[S+]([O-])(c1ccc2c(c1)OCCO2)N1CCN([S+](=O)([O-])c2c(Cl)cc(Cl)cc2Br)CC1,-1.85% (inactive)
4,O=C(NC1CCCCC1)c1ccc(Cn2c(SCc3ccccc3)nc3cccnc32)cc1,7.91% (inactive)
5,C[C@H](NC(=O)NCCc1ccccc1)C(=O)O,33.9% (active)
6,CCc1ccc(NC(=O)c2cc(S(=O)(=O)NC3CCCCCC3)ccc2F)cc1,3.53% (inactive)
7,COc1ccc(C2CC(=O)Nc3sc(=N)c4c(N)c(C#N)c(N)nc4c32)cc1OC (stereo not given),33.8% (active)
8,O=C1NC(c2cc3c(cc2Cl)OCO3)Oc2ccccc21 (stereo not given),5.25% (inactive)
9,Cc1ccc(-c2cnc(NCc3ccc(C(C)C)cc3)n2C)cc1,2.38% (inactive)
10,O=S(=O)(c1ccc(Br)cc1)c1nc(-c2ccccc2)oc1NCc1cccnc1,31.2% (active)
11,C/C(=N\OC(=O)c1ccccc1)c1c(C)nc2cc(C)ccn12,-2.45% (inactive)
12,Cc1cccc(OCC(=O)N(Cc2ccc(C(C)C)cc2)Cc2ccco2)c1C,3.9% (inactive)
13,Cc1c(C(=O)N(C)C)sc2c1c(=O)n(-c1ccc(F)cc1)c(=O)n2CC(=O)N(C)c1ccccc1,-2.28% (inactive)
14,CCCOc1ccc(C(=O)Nc2ccc3oc(-c4cccc(Cl)c4Cl)nc3c2)cc1,-0.105% (inactive)
15,COC(=O)c1ccc(CNC(=O)C2CCC(=O)N(Cc3cccc(F)c3)C2)cc1 (stereo not given),-7.88% (inactive)
16,CC(C)Cn1c(N)c(C(=O)COC(=O)CN2C(=O)C3CC=CCC3C2=O)c(=O)n(C)c1=O (stereo not given),0.142% (inactive)
17,O=C(NCc1ccccc1)C1CCCN(S(=O)(=O)c2cccs2)C1 (stereo not given),4.34% (inactive)
18,CSc1ncc(C(=O)NCc2ccccc2Cl)c(C(F)(F)F)n1,-4.14% (inactive)
19,COc1ccc(CCN2C(=O)c3oc4cc(C)cc(C)c4c(=O)c3C2c2ccccc2F)cc1OC (stereo not given),-0.372% (inactive)
20,COc1ccccc1C(=O)NCC(=O)NCCSc1ccc(Br)cc1,0.828% (inactive)
21,CCOc1cc(-c2nnc(SCC(=O)NC3CCCCC3)nc2-c2ccc(OC)c(OCC)c2)ccc1OC,-3.44% (inactive)
22,CC(=O)Nc1ccc(S(=O)(=O)N2CCN(S(=O)(=O)c3cccs3)CC2)cc1,-0.8% (inactive)
23,O=C(CNC(=O)c1ccccc1)NCC(=O)OCC(=O)c1ccccc1 (Bz-Gly-Gly-OPac),48.2% (active)
24,Cc1cc(NS(=O)(=O)c2ccc(NC(=O)c3ccccc3C)cc2)nc(C)n1,10.7% (inactive)
25,CCC(C)NC(=O)Cn1c(=O)n(-c2ccc(Cl)cc2)c(=O)c2c3c(sc21)CCCC3 (stereo not given),2.95% (inactive)
26,O=C(Nc1ccccc1)c1ccccc1NC(=O)C(F)(F)F,-2.9% (inactive)
27,Cn1c(=O)n(Cc2c(F)cccc2Cl)c(=O)c2c1nc1n2CCN1c1ccc(F)cc1,0.582% (inactive)
